Results filed as inconclusive are left out. Where a call stands in place of a potency, no number is given. Active and inactive are the calls of the source. Calls come from the whole dose curve; as a rule, active = well fitted cell-killing curve with a large enough effect in the repeat runs; inconclusive = weak or mixed curves; inactive = flat fitted curve, though single readings scatter.

The experiment is described as follows: qHTS assay to identify small molecule antagonists of the estrogen related receptor (ERR) signaling pathway from Tox21 library - cell viability counter screen (AID 1224834). Note: nearly all actives have a fitted effect of over 30% in size. Particulars: ERR reporter cells viability, CellTiter-Fluor, 17.5 h; series mostly up to 92.4 µM. From the text: National Center for Advancing Translational Sciences [NCATS]
NIH Chemical Genomics Center [NCGC]
U.S. Environmental Protection Agency [EPA]
National Institutes of Environmental Health Sciences [NIEHS]
National Toxicology Program [NTP]
U.S. Food and Drug Administration [FDA]
Estrogen related receptors (ERRs), the first orphan nuclear receptors discovered, play an important role in the control of cellular energy metabolism. ERRs are required for high-energy production in response to the environmental challenges. ERR-alpha was also identified as an adverse marker for breast cancer progression; ERR-alpha-positive tumors have a poor prognosis. To screen and to identify environmental compounds that perturb the ERR signaling pathways could provide valuable information for potential therapeutic or preventive measures in the treatment of metabolic disease. To differentiate true ERR antagonists or agonist from cytotoxic substances, the assay is multiplexed with cell viability assay.
Tox21 Assay Protocol Summary:
The ERR cells were dispensed at 2,000 cells/5 ul/well in 1536-well white plates using a Multidrop dispenser. After the assay plates were incubated at a 37 C/5% CO2 incubator for 6 hours, 23 nL of compounds dissolved in DMSO, positive and negative controls or DMSO only was transferred to the assay plate by a pin tool. The plates were incubated at 37 C for 17.5 hours. 1 ul/well of CellTiter-Fluor reagent was added into the assay plates using a Flying Reagent Dispenser. After 30-minute incubation at 37 C/5% CO2, the fluorescence intensity in the plates was measured using a ViewLux plate reader.
(In general: In qHTS, concentration-response curves come from the screen itself.)
In the case of `CNC(=O)NC`, the Potency result was “inactive”.

For `CCCCCCCCC(=O)OCC`, the Potency entry was “inactive”.

Take `CCN(CCC#N)c1ccccc1`: the Potency entry is “inactive”.

Take `Cc1ccccc1C`: the Potency entry was “inactive”.

On to `Cc1cccc(Nc2ccncc2S(=O)(=O)NC(=O)NC(C)C)c1`, for which the Potency result is “inactive”.

For the compound `C[CH2][Ge]([Cl])([CH2]C)[CH2]C`, the Potency entry is “inactive”.

Consider `COc1ccc(OC)c(NC(=O)CC(C)=O)c1`, for which the Potency entry is “inactive”.

`CCS(=O)(=O)CCn1c([N+](=O)[O-])cnc1C`: the Potency result was “inactive”.

On to `CCOC(=O)OCC/C(SC(=O)OCC)=C(\C)N(C=O)Cc1cnc(C)nc1N`, for which the Potency result is “inactive”.

Turning to `CCC(=O)OCCC(C)CCC=C(C)C` (stereo not given), the Potency entry is “inactive”.

Turning to `O=C(O)CCNC(=O)c1ccccc1`, the Potency entry was “inactive”.

For the compound `COc1cccc2sc(N)nc12`, the Potency entry is “inactive”.

For `CC(C)(C)c1ccc(C=O)cc1`, the Potency entry was “inactive”.

Take `CC(C)CCCCCCOC(=O)C1CCCCC1C(=O)OCCCCCCC(C)C` (stereo not given): the Potency entry was “inactive”.

As to `FC(F)(F)/C(=N\OCC1OCCO1)c1ccc(Cl)cc1`, the Potency result is “inactive”.

For `O=S(=O)(O)c1cc(O)ccc1O`, the Potency entry is “inactive”.

As to `CC(=O)N1CCN(c2ccc(O)cc2)CC1`, the Potency entry was “inactive”.

Turning to `C=C(C)C(=O)OC1CC(C)CC(C)(C)C1` (stereo not given), the Potency result was “inactive”.

Consider `CCCCCCCCCOCC1CO1` (stereo not given), for which the Potency result is “inactive”.

For the compound `C=CCOC(=O)c1ccc(C(=O)OCC=C)c(C(=O)OCC=C)c1`, the Potency entry is “inactive”.

Regarding `C=C[Si](C)(C)O[Si](C)(C)C=C`, the Potency result is “inactive”.

As for `OC(CCN1CCCCC1)(c1ccccc1)c1ccccc1`, the Potency entry is “inactive”.

`CC(CC(=O)O)CC(C)(C)C` (stereo not given): the Potency entry is “inactive”.

On to `CCC(CO)CO`, for which the Potency entry is “inactive”.

Consider `C=COCCOCCOC=C`, for which the Potency entry was “inactive”.

Take `NC(=O)C1(N2CCCCC2)CCN(CCCC(=O)c2ccc(F)cc2)CC1`: the Potency entry was “inactive”.

In the case of `Cc1nc(C)nc(N2C[C@@H](C)N(c3ccnc([C@@H](C)O)n3)[C@@H](C)C2)n1`, the Potency entry is “inactive”.

As for `Oc1ccccc1Cc1ccccc1O`, the Potency result is “inactive”.

For `CC(=O)OCCCc1ccccc1`, the Potency entry is “inactive”.

In the case of `CC(C)COC(=O)/C=C/c1ccccc1`, the Potency entry is “inactive”.

Turning to `CCN(Cc1cccc(S(=O)(=O)O)c1)c1ccccc1`, the Potency result was “inactive”.

`O=S(=O)(O)CCO`: the Potency result is “inactive”.

Regarding `CCOC(=O)C(=O)c1csc(NC=O)n1`, the Potency result was “inactive”.

With `C=C(C)C(=O)OCCCCCCOC(=O)C(=C)C`, the Potency entry was “inactive”.

Turning to `O=S(=O)(O)SSS(=O)(=O)O`, the Potency entry is “inactive”.

Take `c1ccc(CNc2ncnc3nc[nH]c23)cc1`: the Potency entry is “inactive”.

As to `CCCCOC(=O)C(C)OC(=O)CCC` (stereo not given), the Potency entry is “inactive”.

Take `Cc1cc(C)cc([N+](=O)[O-])c1`: the Potency entry was “inactive”.

Take `C[C@@H]1C[C@H]2[C@@H]3C[C@H](F)C4=CC(=O)C=C[C@]4(C)[C@@]3(F)[C@@H](O)C[C@]2(C)[C@@]1(O)C(=O)CO`: the Potency entry is “inactive”.

On to `CNCc1ccccc1`, for which the Potency result was “inactive”.
